This is a sample that favours compounds with a hit; in the whole collection about 6.2% have one here.
S2 tox – cell viability loss in ATXN counter-screen; actives 0.49% (n = 400,000); AID 651635; S2 cells (HEK-293 line with an ATXN2-luciferase reporter) viability, CellTiter-Fluor protease fluorescence, 24 h; Potency, µM (doses to about 56.7 µM), most hits filed as cytotoxic; note: nearly all actives have a fitted effect of over 40% in size
ATXN2 expr inh – ATXN2 expression inhibition. Potency, µM (doses to about 57 µM), without a hit: at the top dose activity change, negative = inhibition, usual class: inhibitors. AID 1745845. actives 0.72% (n = 360,000). HEK-293 ATXN2-luciferase reporter, luminescence, 24 h; note: % is set by controls: 0 for no effect and ±100 for the full control effect; nearly all actives have a fitted effect of over 55% in size
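qHTS (up to 57 uM final) was run with 24 h compound exposure of reporter cells at 37 °C. Each well was multiplexed: SteadyGlo luminescence measured ATXN2-luciferase expression after a fluorogenic Gly-Phe-AFC viability readout (25 uM final).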
KB-3-1 tox – kills parental KB-3-1 adenocarcinoma cells. KB-3-1 viability, CellTiter-Glo ATP luminescence, 72 h. Potency, µM (series often up to 46.1 µM), hits mostly cytotoxic. actives 1.4% (n = 400,000). AID 1347075; note: % is set by controls: 0 for no effect and ±100 for the full control effect; nearly all actives have a fitted effect of over 60% in size
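Using CellTiter-Glo luminescence, growth of non-resistant KB-3-1 adenocarcinoma cells is assessed 72 h after pin-tool compound addition at 37 °C. Normalized responses across the concentration series yield fitted curves.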
HT1080-NT tox – kills 2HG-producing HT-1080-NT fibrosarcoma cells; actives 1.6% (n = 360,000); HT-1080-NT fibrosarcoma viability, CellTiter-Glo ATP luminescence, 48 h; Potency, µM (series often up to 46.1 µM), inactives show at the top dose activity, negative = less viability, most hits filed as cytotoxic; AID 686970;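 note: NT is the 2HG producing partner of a matched IDH1 knockdown line; 0% = DMSO-treated cells and -100% = media-only wells without cells; nearly all actives have a fitted effect of over 55% in size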
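A 48-hour cytotoxicity screen used HT-1080-NT cells plated 2 hours before compound delivery. ATP-based CellTiter-Glo luminescence measured viability, normalized to DMSO and no-cell controls.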
KB-V1 cytotox – KB-V1 MDR subline cytotoxicity; actives 3.4% (n = 400,000); Potency, µM (highest dose often 46.1 µM), actives largely listed as cytotoxic; KB-V1 MDR cells viability, CellTiter-Glo, 72 h; AID 1347076; note: % is set by controls: 0 for no effect and ±100 for the full control effect; nearly all actives have a fitted effect of over 60% in size
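Following 72 h at 37 degrees C with compound, KB-V1 cell viability was read by CellTiter-Glo luminescence, medium being phenol-red-free DMEM plus 10% FBS; concentration-response parameters came from normalized, curve-fitted qHTS data.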
HT1080 IDH1KD tx – HT-1080 IDH1 knockdown cell toxicity (counter line) | HT-1080 IDH1 knockdown viability, ATP luminescence, 48 h | actives 2% (n = 360,000) | Potency, µM (titrated, usually from 46.1 µM), without a hit: top-dose activity, negative = toxicity, actives largely listed as cytotoxic;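 note: 0% = DMSO wells and -100% = cell-free medium wells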
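IDH1KD HT-1080 cells, 750/well, RPMI + 5% FBS; compound pinned after 2 h settling; 48 h, 37 °C; CellTiter-Glo luminescence; % activity normalised to DMSO and no-cell wells; curves fitted, classed by r2 and efficacy.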
Numbers without * were called inactive; i = inactive; ? = inconclusive; . = no result shown; ! = not active in a repeat. Calls come from the whole dose curve; as a rule, active = well fitted curve in the direction sought with a large enough effect; inconclusive = small, poorly fitted or top-dose-only effect, or another doubt; inactive = no such curve, though single readings can be large; an effect the other way counts as inactive or inconclusive. Potency is the fitted concentration of half-maximal effect.

SMILES	S2 tox	ATXN2 expr inh	KB-3-1 tox	HT1080-NT tox	KB-V1 cytotox	HT1080 IDH1KD tx
COc1ccc(-c2noc(-c3ccc(N4CCCC4)c([N+](=O)[O-])c3)n2)cc1	i	21.4%	i	.	i	.
Nc1ccc(C23CC4CC(CC(CO)(C4)C2)C3)cc1	i	15.0%	i	1.1%	i	3.6%
CN(C)CC1CCC/C(=C\c2ccc(OC(=O)/C=C/c3ccc(Cl)c(Cl)c3)cc2)C1=O (stereo not given)	?	-12.0%	?	1.6%	?	-1.7%
CCNC1=C(Cl)C(=O)c2ccccc2C1=O	i	-22.6%	?	?	?	?
CCNC(=O)c1ccc(CSc2nc3ccccc3s2)cc1	i	-5.7%	i	-9.0%	i	-26.8%
CCOC(=O)c1ccccc1NC(=O)CN1C(=O)CC(c2ccccc2)Sc2ccccc21 (stereo not given)	?	-8.5%	?	.	11.6µM*	.
COc1cccc(CNc2nc3cc(-c4ccccc4CO)sc3c(=O)n2C)c1	?	-4.2%	?	29.1µM*	i	?
CCC(=O)N1CCN(c2c(Cl)cccc2[N+](=O)[O-])CC1	i	2.8%	?	2.0%	?	0.4%
CCCCCOC(=O)Nc1nc(=O)n([C@@H]2O[C@H](C)[C@@H](O)C2O)cc1F (stereo not given in full)	.	-9.6%	.	.	.	.
COc1cc2nc(N3CCCN(C)CC3)nc(NC3CCN(C)C3)c2cc1OC (stereo not given)	.	.	?	.	i	.
Cc1nc2c(-c3ccccc3)c(C)nn2c(C)c1CCC(=O)Nc1ccccc1F	?	?	i	.	?	.
N#C/C(=C\N1CCN(Cc2ccc3c(c2)OCO3)CC1)c1nc2ccccc2s1	i	-2.0%	?	?	20.6µM*	?
CSc1ccc(NC(=O)Nc2cccn(Cc3ccccc3)c2=O)cc1	i	0.6%	8.2µM*	?	3.66µM*	?
Cc1cc(C)c2nc(NC(=O)c3ccc(S(=O)(=O)N4CCC(C)CC4)cc3)sc2c1	?	-10.5%	i	.	i	.
CCN(CC)CCn1c(NCc2ccccn2)nc2ccccc21	i	1.2%	i	9.2%	i	4.0%
COc1ccc(-c2cc(=O)c3ccccc3[nH]2)cc1	i	3.8%	i	9.7%	i	6.0%
COc1cccc(CNc2nc3cc(-c4cccc(C(F)(F)F)c4)sc3c(=O)n2C)c1OC	i	1.0%	i	-0.4%	i	1.4%
CCc1ccc(S(=O)(=O)Nc2cc3c(cc2C)n(C)c(=O)n3C)cc1	i	.	5.17µM*	16.4µM*	i	14.6µM*
COc1ccc(C(=O)NCC(C)(C)SCc2c(C)cc(C)cc2C)cc1	i	-12.2%	i	?	18.4µM*	-9.0%
O=c1cc(-c2ccccc2)oc2cccc(O)c12	i	46.6%	i	14.7%	i	9.8%
CCCn1c(=N)n(CC(O)COc2cccc(C)c2)c2ccccc21 (stereo not given)	?	?	?	-17.9%	14.6µM*	?
OC(CSc1nnnn1-c1ccccc1)Cn1c2ccccc2c2ccccc21 (stereo not given)	?	?	?	-52.6%	20.6µM*	?
O=C(NCCCn1ccnc1)c1ccc(N2CCCCCC2)c([N+](=O)[O-])c1	i	.	i	23.1µM*	i	5.8µM*
O=[N+]([O-])c1cc(/C=N/n2c(-c3ccncc3)n[nH]c2=S)ccc1Cl	?	?	i	-9.2%	i	-13.8%
Cc1c(Cl)cccc1NC(=O)Nc1cccnc1	i	3.6%	i	0.5%	i	-1.4%
SMILES	S2 tox	ATXN2 expr inh	KB-3-1 tox	HT1080-NT tox	KB-V1 cytotox	HT1080 IDH1KD tx
COc1ccc(N(CC(=O)NC2CCCC2)C(=O)Cn2nnc(-c3ccc(C)cc3)n2)cc1OC	i	-4.8%	i	-0.6%	13µM*	0.5%
Cc1ccc(Cl)cc1NC1=C/C(=N\S(=O)(=O)c2cccs2)c2ccccc2C1=O	11.2µM*	2.82µM*	3.26µM*!	3.66µM*	9.2µM*!	4.61µM*
CCN1CCCC1CNC(=O)C1CCN(Cc2nc(-c3cccc(Br)c3)oc2C)CC1 (stereo not given)	i	?	?	20.6µM*	i	?
COc1cccc(OCCCCn2c(-c3ccc(Cl)cc3)nc3ccccc3c2=O)c1	i	5.9%	?	.	i	.
CCNC(=S)Nc1cccc(S(=O)(=O)Nc2ccccc2OC)c1	i	-17.8%	i	-11.9%	i	-7.2%
CCO[C@H](Cc1ccc(OCCc2ccc(OS(C)(=O)=O)cc2)cc1)C(=O)O	i	15.9%	.	.	.	.
N#Cc1c(N2CCSCC2)nsc1-c1ccccc1Cl	i	40.9%	3.66µM*	-24.5%	4.61µM*	?
COC(=O)C1=CN(c2ccc3c(c2)OCO3)C(N)=C(C#N)C1c1cccc(F)c1 (stereo not given)	.	.	2.31µM*	3.66µM*	3.66µM*	1.84µM*
COc1ccc(NC(=O)CCCn2c(=O)c3sccc3n(Cc3ccc(C)cc3C)c2=O)cc1	i	-1.9%	i	3.2%	8.2µM*	2.8%
Cc1ccc(-n2[nH]c(C)c(/C=N/Nc3ccc([N+](=O)[O-])cc3[N+](=O)[O-])c2=O)cc1	.	?	?	?	16.4µM*	23.1µM*
CCN(C(=O)c1cccs1)c1nnc(-c2ccncc2)s1	i	39.2%	i	?	18.4µM*	7.4%
O=C(NCC1CCCO1)c1ccc(CS(=O)(=O)c2ccc(Cl)cc2)o1 (stereo not given)	i	-4.1%	i	15.7%	23.1µM*	4.5%
CCC1=NN(C(=O)Cc2ccc(OC)cc2)C(O)(C(F)(F)F)C1 (stereo not given)	i	-1.0%	i	-28.9%	i	?
O=C1CCN(CCc2ccccc2)CCN1[C@H](CSc1ccc(Br)cc1)Cc1ccccc1	?	-26.0%	?	-12.6%	i	-9.1%
Cc1cc(F)ccc1S(=O)(=O)N1CCCOC1CNC(=O)C(=O)NCCc1c[nH]c2ccccc12 (stereo not given)	i	0.0%	?	-2.2%	3.26µM*	-4.0%
COC(=O)c1ccccc1NC(=O)c1cc(=O)c2ccc(C)c(C)c2o1	i	5.6%	?	.	i	.
O=C(NCc1ccc(F)cc1)c1ccc2oc(=O)n(Cc3ccccc3)c2c1	?	-13.0%	i	.	i	.

Assay outcomes from PubChem.
